# Source: publication PMC7862700, “An all-to-all approach to the identification of sequence-specific readers for epigenetic DNA modifications on cytosine”
# Assays:
# Assay in all cases: DAPPL (digital affinity profiling via proximity ligation, sequencing); 10 mM Tris-HCl pH 7.5, 50 mM NaCl, 1 mM DTT, 4% glycerol, room temperature, 30 min; GST-TFs on glutathione beads, 16-mer random dsDNA library, 0.1% formaldehyde crosslink after washing; high values mean tight binding
# Details in all cases: protein: recombinant; tags: N-terminal GST; dsDNA, one strand shown
# FLI1 = target: T1, FLI1 (Homo sapiens, UniProt Q01543 1-452)
# T1 sequence: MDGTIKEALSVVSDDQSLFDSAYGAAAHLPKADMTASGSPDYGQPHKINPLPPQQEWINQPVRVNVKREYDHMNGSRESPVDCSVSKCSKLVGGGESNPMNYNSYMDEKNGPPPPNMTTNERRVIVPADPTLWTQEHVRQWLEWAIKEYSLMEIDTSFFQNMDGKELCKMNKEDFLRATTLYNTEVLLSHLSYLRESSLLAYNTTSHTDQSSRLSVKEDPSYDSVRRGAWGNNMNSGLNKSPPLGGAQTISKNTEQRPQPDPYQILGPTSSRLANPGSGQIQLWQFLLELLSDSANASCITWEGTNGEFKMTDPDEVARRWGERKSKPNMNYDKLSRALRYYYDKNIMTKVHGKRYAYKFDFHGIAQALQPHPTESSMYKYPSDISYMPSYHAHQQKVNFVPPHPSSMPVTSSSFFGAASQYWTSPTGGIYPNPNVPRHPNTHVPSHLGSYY
# How it was run: (§1)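 Pools were built from human transcription factors expressed in yeast as GST fusions, captured on glutathione beads and DNA-barcoded, along with a tag-only sample. Incubation with 200 nmole of a 16-mer random double-stranded DNA library lasted 30 min at room temperature in Tris/NaCl/DTT/glycerol buffer, and was followed by washing, 0.1% formaldehyde crosslinking, proximity ligation, PCR amplification and Illumina NextSeq500 sequencing. Binding signal is the quotient of each hexamer's read frequency for a factor and its frequency for the tag-only sample.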
# EHF = target: T2, EHF (Homo sapiens, UniProt Q9NZC4 1-300)
# T2 sequence: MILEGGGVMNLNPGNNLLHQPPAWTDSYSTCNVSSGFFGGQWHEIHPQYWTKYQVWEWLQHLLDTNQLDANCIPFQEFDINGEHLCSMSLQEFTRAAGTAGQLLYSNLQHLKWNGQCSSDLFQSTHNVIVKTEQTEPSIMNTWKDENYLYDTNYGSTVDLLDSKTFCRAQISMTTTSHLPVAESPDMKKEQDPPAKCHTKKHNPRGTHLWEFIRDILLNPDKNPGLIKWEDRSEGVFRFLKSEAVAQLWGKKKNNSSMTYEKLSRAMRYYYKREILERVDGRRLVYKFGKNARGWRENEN
# How it was run: as §1
# SPI1 = SPI1 (Homo sapiens, UniProt P17947 1-270)
# How it was run: as §1
# FEV = target: T3, FEV (Homo sapiens, UniProt Q99581 1-238)
# T3 sequence: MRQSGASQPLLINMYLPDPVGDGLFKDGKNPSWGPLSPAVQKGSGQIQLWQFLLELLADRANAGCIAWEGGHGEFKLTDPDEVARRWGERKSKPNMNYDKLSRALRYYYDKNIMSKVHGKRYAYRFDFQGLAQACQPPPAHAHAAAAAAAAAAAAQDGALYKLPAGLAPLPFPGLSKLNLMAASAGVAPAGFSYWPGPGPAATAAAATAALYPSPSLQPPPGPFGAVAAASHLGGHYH
# How it was run: as §1
# ETV5 = ETV5 (Homo sapiens, UniProt P41161 1-510)
# Sequence of ETV5 (P41161 whole entry): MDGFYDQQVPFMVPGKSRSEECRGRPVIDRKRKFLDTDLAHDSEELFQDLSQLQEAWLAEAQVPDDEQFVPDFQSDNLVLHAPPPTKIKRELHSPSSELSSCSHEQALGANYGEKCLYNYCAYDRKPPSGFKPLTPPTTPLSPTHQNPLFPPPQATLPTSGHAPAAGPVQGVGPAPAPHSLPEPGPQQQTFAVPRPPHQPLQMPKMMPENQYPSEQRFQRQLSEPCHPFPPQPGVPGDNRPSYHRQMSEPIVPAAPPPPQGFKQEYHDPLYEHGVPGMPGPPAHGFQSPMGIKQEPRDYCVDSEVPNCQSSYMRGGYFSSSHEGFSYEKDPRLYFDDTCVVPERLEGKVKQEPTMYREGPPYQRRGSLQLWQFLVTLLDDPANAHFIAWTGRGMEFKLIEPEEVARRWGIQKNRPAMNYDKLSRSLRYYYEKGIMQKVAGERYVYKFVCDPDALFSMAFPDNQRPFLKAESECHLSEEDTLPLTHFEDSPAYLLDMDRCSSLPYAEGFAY
# How it was run: as §1
# ETV7 = target: T4, ETV7 (Homo sapiens, UniProt Q9Y603 1-341)
# T4 sequence: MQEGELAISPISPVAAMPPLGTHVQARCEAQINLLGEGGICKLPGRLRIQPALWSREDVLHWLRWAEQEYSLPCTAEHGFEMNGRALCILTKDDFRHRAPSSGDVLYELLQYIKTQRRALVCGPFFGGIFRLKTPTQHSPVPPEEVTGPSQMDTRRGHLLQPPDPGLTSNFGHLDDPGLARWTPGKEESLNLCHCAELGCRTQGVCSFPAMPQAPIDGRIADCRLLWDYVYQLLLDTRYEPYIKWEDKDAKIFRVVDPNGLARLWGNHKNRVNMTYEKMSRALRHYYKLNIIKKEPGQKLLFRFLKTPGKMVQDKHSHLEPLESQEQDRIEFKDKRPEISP
# How it was run: as §1
# ETV6 = ETV6 (Homo sapiens, UniProt P41212 1-452)
# Sequence of ETV6 (P41212 whole entry): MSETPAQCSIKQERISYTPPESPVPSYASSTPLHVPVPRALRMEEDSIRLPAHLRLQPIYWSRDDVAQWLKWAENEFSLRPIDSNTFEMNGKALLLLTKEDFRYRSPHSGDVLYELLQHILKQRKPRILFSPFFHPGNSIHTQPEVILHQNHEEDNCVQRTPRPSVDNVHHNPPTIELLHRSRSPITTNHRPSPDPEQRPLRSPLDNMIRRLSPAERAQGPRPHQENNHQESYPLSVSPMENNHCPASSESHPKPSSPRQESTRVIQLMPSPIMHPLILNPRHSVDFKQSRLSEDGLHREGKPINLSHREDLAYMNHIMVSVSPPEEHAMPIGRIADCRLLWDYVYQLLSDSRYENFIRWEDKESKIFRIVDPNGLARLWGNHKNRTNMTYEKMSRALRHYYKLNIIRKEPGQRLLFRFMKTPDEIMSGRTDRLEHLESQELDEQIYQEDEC
# How it was run: as §1
# ELK1 = target: T5, ELK1 (Homo sapiens, UniProt P19419 1-428)
# T5 sequence: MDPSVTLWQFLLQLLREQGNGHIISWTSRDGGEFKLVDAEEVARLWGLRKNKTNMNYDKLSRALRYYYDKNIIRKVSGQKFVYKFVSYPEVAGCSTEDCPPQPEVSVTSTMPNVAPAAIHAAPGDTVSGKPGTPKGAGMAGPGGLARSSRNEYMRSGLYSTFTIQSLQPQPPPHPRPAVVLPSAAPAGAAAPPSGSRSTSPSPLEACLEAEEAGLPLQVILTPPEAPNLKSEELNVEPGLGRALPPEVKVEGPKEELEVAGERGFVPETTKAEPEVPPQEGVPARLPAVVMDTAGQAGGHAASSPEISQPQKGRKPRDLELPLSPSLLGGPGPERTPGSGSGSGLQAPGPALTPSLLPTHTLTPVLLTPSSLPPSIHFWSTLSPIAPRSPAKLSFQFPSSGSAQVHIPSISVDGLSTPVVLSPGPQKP
# How it was run: as §1
# GABPA = target: T6, GABPA (Homo sapiens, UniProt Q06546 1-454)
# T6 sequence: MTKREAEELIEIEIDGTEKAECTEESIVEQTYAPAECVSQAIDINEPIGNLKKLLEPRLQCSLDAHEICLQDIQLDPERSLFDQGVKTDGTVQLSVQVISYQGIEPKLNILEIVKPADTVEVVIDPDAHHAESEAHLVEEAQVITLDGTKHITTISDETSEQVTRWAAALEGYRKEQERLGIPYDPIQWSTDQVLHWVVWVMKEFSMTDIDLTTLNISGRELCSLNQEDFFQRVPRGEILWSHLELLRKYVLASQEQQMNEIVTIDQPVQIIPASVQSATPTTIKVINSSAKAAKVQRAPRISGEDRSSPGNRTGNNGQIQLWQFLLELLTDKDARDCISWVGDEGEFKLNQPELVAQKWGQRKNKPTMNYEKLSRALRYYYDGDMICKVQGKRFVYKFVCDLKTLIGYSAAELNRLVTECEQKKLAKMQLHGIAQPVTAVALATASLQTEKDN
# How it was run: as §1
# ERG = target: T7, ERG (Homo sapiens, UniProt P11308 1-479)
# T7 sequence: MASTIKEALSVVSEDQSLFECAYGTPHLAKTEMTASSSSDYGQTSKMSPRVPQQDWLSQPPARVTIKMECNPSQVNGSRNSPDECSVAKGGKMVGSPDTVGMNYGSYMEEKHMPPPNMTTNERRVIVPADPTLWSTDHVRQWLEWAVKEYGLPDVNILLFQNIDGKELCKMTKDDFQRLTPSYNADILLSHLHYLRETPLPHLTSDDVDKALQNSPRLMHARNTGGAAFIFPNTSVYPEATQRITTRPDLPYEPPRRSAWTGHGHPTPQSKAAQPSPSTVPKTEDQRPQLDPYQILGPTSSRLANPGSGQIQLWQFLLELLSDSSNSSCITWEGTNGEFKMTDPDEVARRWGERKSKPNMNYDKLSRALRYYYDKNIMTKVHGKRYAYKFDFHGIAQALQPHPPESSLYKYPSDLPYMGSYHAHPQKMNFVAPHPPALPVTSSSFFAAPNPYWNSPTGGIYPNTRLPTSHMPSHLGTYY
# How it was run: as §1
# ELF1 = ELF1 (Homo sapiens, UniProt P32519 1-619)
# Sequence of ELF1 (P32519 whole entry): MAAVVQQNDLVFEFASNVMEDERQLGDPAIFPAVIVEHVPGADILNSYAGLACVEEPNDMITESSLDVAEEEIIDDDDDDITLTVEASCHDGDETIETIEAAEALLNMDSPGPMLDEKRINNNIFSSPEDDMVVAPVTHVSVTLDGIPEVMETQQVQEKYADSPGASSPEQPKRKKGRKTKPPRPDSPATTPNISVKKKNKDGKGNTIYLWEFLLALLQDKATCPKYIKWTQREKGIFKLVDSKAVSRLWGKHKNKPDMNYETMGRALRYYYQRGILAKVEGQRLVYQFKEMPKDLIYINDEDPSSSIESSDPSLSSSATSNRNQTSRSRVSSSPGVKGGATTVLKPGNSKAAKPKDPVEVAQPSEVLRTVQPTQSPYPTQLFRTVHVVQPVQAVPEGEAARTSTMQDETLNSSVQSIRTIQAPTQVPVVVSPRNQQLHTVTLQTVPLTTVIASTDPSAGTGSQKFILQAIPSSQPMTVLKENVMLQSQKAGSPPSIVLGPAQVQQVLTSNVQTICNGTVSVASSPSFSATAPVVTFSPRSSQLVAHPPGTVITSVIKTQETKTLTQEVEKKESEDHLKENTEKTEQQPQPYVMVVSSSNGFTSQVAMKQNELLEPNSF
# How it was run: as §1
# ETV2 = target: T8, ETV2 (Homo sapiens, UniProt O00321 1-342)
# T8 sequence: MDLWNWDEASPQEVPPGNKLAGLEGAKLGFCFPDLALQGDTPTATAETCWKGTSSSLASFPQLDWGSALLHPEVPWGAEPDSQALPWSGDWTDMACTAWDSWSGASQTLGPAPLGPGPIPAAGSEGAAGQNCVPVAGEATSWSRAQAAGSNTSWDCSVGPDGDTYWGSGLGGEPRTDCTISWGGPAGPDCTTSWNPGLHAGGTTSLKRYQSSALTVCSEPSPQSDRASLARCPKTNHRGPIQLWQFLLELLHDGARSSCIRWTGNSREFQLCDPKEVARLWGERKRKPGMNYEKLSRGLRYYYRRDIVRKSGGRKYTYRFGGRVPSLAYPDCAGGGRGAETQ
# How it was run: as §1
# ETV3L = target: T9, ETV3L (Homo sapiens, UniProt Q6ZN32 1-361)
# T9 sequence: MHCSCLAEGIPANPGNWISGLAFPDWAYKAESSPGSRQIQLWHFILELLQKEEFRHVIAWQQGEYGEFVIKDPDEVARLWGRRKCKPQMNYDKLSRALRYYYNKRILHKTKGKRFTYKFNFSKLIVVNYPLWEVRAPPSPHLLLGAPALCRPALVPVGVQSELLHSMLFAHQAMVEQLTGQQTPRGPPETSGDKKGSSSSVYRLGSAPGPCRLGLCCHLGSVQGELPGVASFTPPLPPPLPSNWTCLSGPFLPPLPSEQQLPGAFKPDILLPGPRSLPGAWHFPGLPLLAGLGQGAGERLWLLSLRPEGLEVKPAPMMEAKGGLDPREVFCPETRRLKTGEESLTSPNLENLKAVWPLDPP
# How it was run: as §1
# ETS2 = target: T10, ETS2 (Homo sapiens, UniProt P15036 1-469)
# T10 sequence: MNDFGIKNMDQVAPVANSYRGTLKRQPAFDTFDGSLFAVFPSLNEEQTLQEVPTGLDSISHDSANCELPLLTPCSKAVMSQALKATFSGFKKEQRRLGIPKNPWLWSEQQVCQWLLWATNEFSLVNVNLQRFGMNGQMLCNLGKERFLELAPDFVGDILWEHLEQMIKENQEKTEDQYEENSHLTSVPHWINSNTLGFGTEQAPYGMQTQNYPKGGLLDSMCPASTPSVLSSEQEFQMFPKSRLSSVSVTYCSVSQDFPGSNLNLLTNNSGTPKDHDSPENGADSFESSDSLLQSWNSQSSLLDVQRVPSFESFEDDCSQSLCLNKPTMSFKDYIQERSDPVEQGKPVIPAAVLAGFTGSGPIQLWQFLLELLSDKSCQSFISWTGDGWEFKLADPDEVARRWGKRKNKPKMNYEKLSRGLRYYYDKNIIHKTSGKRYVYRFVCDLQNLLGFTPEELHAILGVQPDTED
# How it was run: as §1
# ETV3 = target: T11, ETV3 (Homo sapiens, UniProt P41162-2 1-143)
# T11 sequence: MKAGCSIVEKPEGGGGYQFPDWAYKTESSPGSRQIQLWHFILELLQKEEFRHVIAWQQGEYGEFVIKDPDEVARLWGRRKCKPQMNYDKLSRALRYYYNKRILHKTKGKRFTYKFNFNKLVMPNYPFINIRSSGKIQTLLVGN
# How it was run: as §1
Sequence,binding signal (FLI1),binding signal (EHF),binding signal (SPI1),binding signal (FEV),binding signal (ETV5),binding signal (ETV7),binding signal (ETV6),binding signal (ELK1),binding signal (GABPA),binding signal (ERG),binding signal (ELF1),binding signal (ETV2),binding signal (ETV3L),binding signal (ETS2),binding signal (ETV3)
AGTGTA,"1.03 fold enrichment (6-mer frequency, TF over GST control)","1.02 fold enrichment (6-mer frequency, TF over GST control)","1.24 fold enrichment (6-mer frequency, TF over GST control)","1.01 fold enrichment (6-mer frequency, TF over GST control)","1.05 fold enrichment (6-mer frequency, TF over GST control)","1.1 fold enrichment (6-mer frequency, TF over GST control)","1.03 fold enrichment (6-mer frequency, TF over GST control)",,,,,,,,
ACTAGG,"1.03 fold enrichment (6-mer frequency, TF over GST control)","1.04 fold enrichment (6-mer frequency, TF over GST control)","1.07 fold enrichment (6-mer frequency, TF over GST control)","1.02 fold enrichment (6-mer frequency, TF over GST control)","1.03 fold enrichment (6-mer frequency, TF over GST control)",,,"1.1 fold enrichment (6-mer frequency, TF over GST control)","1.09 fold enrichment (6-mer frequency, TF over GST control)","1.03 fold enrichment (6-mer frequency, TF over GST control)","1.08 fold enrichment (6-mer frequency, TF over GST control)","1.28 fold enrichment (6-mer frequency, TF over GST control)","1.04 fold enrichment (6-mer frequency, TF over GST control)","1.08 fold enrichment (6-mer frequency, TF over GST control)","1.03 fold enrichment (6-mer frequency, TF over GST control)"
